# Measured values: publication PMC7862700, “An all-to-all approach to the identification of sequence-specific readers for epigenetic DNA modifications on cytosine”
# Tests used:
# Experiment in all cases: DAPPL (digital affinity profiling via proximity ligation, sequencing); 10 mM Tris-HCl pH 7.5, 50 mM NaCl, 1 mM DTT, 4% glycerol, room temperature, 30 min; GST-TFs on glutathione beads, 16-mer random dsDNA library, 0.1% formaldehyde crosslink after washing; high values mean tight binding
# Settings in all cases: protein: recombinant; tags: N-terminal GST; dsDNA, one strand shown
# [1] = molecular target: T1, FLI1 (Homo sapiens, UniProt Q01543 1-452)
# T1 sequence: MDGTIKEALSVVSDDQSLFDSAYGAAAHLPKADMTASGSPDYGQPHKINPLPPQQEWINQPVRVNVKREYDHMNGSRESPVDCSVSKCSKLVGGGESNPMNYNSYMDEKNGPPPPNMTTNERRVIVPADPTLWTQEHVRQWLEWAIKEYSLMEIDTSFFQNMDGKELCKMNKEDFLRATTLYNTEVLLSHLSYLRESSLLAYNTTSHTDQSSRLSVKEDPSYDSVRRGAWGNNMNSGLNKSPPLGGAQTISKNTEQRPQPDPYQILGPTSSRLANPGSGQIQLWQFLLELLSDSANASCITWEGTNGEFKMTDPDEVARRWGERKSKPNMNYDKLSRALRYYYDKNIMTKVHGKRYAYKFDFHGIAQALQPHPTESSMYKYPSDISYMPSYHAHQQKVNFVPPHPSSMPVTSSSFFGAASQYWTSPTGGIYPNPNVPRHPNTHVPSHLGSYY
# Procedure, shortened: (§1)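 Human transcription factors carrying a GST fusion were produced in yeast, bound to glutathione beads, tagged with DNA barcodes and pooled together with a tag-only sample. Each pool was held with 200 nmole of a random double-stranded 16-mer DNA library in Tris/NaCl/DTT/glycerol buffer for 30 min at room temperature, then washed, crosslinked in 0.1% formaldehyde, proximity-ligated with BsaI/T4 ligase (1 h, 37 °C), PCR-amplified and sequenced on an Illumina NextSeq500. Binding signal is the read frequency of each hexamer for a given factor divided by its frequency in the tag-only sample.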
# [2] = molecular target: T2, ELK1 (Homo sapiens, UniProt P19419 1-428)
# T2 sequence: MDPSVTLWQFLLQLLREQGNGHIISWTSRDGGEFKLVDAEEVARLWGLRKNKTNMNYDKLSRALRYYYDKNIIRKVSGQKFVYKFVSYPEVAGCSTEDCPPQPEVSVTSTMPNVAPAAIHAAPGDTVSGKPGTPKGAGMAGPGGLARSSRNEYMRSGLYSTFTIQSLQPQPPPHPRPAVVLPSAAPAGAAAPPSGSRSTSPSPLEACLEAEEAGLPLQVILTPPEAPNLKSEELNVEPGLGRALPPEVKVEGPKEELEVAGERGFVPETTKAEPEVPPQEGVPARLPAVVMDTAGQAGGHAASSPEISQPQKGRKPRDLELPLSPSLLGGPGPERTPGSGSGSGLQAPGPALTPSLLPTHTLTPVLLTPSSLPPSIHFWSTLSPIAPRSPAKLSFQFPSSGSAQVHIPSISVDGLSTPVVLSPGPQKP
# Procedure, shortened: as §1
# [3] = molecular target: T3, GABPA (Homo sapiens, UniProt Q06546 1-454)
# T3 sequence: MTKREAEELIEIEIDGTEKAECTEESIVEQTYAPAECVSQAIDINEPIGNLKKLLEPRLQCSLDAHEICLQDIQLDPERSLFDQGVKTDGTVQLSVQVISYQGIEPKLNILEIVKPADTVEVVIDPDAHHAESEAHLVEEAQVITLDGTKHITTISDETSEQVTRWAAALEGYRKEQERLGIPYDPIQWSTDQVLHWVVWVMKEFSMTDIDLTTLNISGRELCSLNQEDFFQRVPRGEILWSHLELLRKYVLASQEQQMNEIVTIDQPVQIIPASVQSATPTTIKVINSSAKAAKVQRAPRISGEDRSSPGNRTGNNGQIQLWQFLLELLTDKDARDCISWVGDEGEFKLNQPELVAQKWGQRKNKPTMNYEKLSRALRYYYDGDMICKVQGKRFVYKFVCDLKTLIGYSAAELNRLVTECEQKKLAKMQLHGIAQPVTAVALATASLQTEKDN
# Procedure, shortened: as §1
# [4] = molecular target: T4, ERG (Homo sapiens, UniProt P11308 1-479)
# T4 sequence: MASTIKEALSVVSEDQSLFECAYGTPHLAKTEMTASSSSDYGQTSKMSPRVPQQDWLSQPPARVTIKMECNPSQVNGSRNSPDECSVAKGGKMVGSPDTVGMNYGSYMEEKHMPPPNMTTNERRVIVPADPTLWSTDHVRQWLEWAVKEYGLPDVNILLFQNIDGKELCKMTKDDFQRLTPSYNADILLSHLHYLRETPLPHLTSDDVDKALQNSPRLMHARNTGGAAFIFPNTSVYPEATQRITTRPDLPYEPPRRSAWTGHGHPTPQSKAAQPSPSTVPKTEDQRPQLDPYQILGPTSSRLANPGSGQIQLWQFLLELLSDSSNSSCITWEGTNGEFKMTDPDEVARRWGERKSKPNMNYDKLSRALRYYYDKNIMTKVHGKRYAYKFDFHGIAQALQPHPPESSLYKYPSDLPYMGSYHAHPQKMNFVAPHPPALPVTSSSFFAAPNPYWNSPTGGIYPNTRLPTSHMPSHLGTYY
# Procedure, shortened: as §1
# [5] = molecular target: ELF1 (Homo sapiens, UniProt P32519 1-619)
# Sequence of ELF1 (P32519 whole entry): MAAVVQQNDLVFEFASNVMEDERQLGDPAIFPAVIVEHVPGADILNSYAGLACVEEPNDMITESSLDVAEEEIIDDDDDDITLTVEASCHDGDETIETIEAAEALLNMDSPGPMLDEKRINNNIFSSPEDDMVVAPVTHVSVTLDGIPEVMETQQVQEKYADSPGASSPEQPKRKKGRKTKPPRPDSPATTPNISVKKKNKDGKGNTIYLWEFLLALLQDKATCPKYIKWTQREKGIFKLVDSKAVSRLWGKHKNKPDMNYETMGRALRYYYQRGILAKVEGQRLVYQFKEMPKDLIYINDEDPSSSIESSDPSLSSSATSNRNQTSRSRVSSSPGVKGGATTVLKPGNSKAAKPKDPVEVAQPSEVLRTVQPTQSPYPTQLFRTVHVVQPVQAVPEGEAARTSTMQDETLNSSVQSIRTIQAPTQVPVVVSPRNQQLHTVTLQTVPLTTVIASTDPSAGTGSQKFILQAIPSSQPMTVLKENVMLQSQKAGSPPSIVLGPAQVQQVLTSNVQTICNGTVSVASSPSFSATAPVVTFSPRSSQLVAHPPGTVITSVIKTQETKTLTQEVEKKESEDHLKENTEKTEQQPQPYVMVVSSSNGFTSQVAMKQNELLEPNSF
# Procedure, shortened: as §1
# [6] = molecular target: T5, EHF (Homo sapiens, UniProt Q9NZC4 1-300)
# T5 sequence: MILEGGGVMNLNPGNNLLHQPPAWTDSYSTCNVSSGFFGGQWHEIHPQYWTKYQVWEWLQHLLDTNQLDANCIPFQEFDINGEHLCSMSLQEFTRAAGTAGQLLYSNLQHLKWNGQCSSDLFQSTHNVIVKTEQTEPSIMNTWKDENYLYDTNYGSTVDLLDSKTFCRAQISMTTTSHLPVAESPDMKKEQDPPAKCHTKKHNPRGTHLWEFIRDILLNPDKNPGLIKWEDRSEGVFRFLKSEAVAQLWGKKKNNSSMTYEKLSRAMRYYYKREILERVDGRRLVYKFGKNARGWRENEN
# Procedure, shortened: as §1
# [7] = molecular target: SPI1 (Homo sapiens, UniProt P17947 1-270)
# Procedure, shortened: as §1
# [8] = molecular target: SPIB (Homo sapiens, UniProt Q01892 1-262)
# Sequence of SPIB (Q01892 whole entry): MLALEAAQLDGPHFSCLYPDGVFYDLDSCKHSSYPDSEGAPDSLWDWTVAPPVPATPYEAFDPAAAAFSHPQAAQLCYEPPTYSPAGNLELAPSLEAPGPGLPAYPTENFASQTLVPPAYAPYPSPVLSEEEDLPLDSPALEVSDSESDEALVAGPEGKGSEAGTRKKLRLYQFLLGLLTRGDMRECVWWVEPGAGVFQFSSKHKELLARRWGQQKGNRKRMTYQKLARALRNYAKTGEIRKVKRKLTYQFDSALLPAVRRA
# Procedure, shortened: as §1
# [9] = molecular target: T6, ELK3 (Homo sapiens, UniProt P41970 1-407)
# T6 sequence: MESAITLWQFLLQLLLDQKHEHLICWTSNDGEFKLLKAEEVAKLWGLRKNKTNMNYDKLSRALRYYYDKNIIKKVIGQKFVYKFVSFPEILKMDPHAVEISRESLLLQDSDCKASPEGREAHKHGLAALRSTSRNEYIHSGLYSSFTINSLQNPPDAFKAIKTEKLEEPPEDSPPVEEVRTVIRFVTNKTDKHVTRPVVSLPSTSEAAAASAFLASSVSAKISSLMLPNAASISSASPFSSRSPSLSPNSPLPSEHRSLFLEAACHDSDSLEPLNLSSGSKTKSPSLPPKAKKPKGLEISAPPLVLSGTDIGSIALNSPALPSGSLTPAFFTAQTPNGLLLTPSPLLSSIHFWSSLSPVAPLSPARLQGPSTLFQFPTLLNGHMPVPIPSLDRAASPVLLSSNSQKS
# Procedure, shortened: as §1
Sequence,binding signal [1],binding signal [2],binding signal [3],binding signal [4],binding signal [5],binding signal [6],binding signal [7],binding signal [8],binding signal [9]
CGGCTT,"1.17 fold enrichment (6-mer frequency, TF over GST control)","1.2 fold enrichment (6-mer frequency, TF over GST control)","1.12 fold enrichment (6-mer frequency, TF over GST control)","1.19 fold enrichment (6-mer frequency, TF over GST control)","1.13 fold enrichment (6-mer frequency, TF over GST control)","1.13 fold enrichment (6-mer frequency, TF over GST control)","1.17 fold enrichment (6-mer frequency, TF over GST control)","1.18 fold enrichment (6-mer frequency, TF over GST control)","1.12 fold enrichment (6-mer frequency, TF over GST control)"
CCGTAT,"1.22 fold enrichment (6-mer frequency, TF over GST control)","1.36 fold enrichment (6-mer frequency, TF over GST control)","1.31 fold enrichment (6-mer frequency, TF over GST control)","1.2 fold enrichment (6-mer frequency, TF over GST control)","1.26 fold enrichment (6-mer frequency, TF over GST control)","1.14 fold enrichment (6-mer frequency, TF over GST control)","1.26 fold enrichment (6-mer frequency, TF over GST control)","1.31 fold enrichment (6-mer frequency, TF over GST control)","1.32 fold enrichment (6-mer frequency, TF over GST control)"
TTTCCT,"2.49 fold enrichment (6-mer frequency, TF over GST control)","2.32 fold enrichment (6-mer frequency, TF over GST control)","2.32 fold enrichment (6-mer frequency, TF over GST control)","2.72 fold enrichment (6-mer frequency, TF over GST control)","2.19 fold enrichment (6-mer frequency, TF over GST control)","2.4 fold enrichment (6-mer frequency, TF over GST control)","2.33 fold enrichment (6-mer frequency, TF over GST control)","2.52 fold enrichment (6-mer frequency, TF over GST control)","2.53 fold enrichment (6-mer frequency, TF over GST control)"
CAACAT,"1.18 fold enrichment (6-mer frequency, TF over GST control)","1.21 fold enrichment (6-mer frequency, TF over GST control)","1.22 fold enrichment (6-mer frequency, TF over GST control)","1.2 fold enrichment (6-mer frequency, TF over GST control)","1.2 fold enrichment (6-mer frequency, TF over GST control)","1.23 fold enrichment (6-mer frequency, TF over GST control)","1.06 fold enrichment (6-mer frequency, TF over GST control)","1.14 fold enrichment (6-mer frequency, TF over GST control)","1.14 fold enrichment (6-mer frequency, TF over GST control)"
GATGAA,"1.23 fold enrichment (6-mer frequency, TF over GST control)","1.26 fold enrichment (6-mer frequency, TF over GST control)","1.2 fold enrichment (6-mer frequency, TF over GST control)","1.17 fold enrichment (6-mer frequency, TF over GST control)","1.18 fold enrichment (6-mer frequency, TF over GST control)","1.15 fold enrichment (6-mer frequency, TF over GST control)","1.1 fold enrichment (6-mer frequency, TF over GST control)","1.24 fold enrichment (6-mer frequency, TF over GST control)","1.11 fold enrichment (6-mer frequency, TF over GST control)"
CTACCC,"1.27 fold enrichment (6-mer frequency, TF over GST control)","1.32 fold enrichment (6-mer frequency, TF over GST control)","1.4 fold enrichment (6-mer frequency, TF over GST control)","1.36 fold enrichment (6-mer frequency, TF over GST control)","1.33 fold enrichment (6-mer frequency, TF over GST control)","1.27 fold enrichment (6-mer frequency, TF over GST control)","1.31 fold enrichment (6-mer frequency, TF over GST control)","1.34 fold enrichment (6-mer frequency, TF over GST control)","1.31 fold enrichment (6-mer frequency, TF over GST control)"
CACTAC,"1.38 fold enrichment (6-mer frequency, TF over GST control)","1.37 fold enrichment (6-mer frequency, TF over GST control)","1.36 fold enrichment (6-mer frequency, TF over GST control)","1.31 fold enrichment (6-mer frequency, TF over GST control)","1.33 fold enrichment (6-mer frequency, TF over GST control)","1.28 fold enrichment (6-mer frequency, TF over GST control)","1.17 fold enrichment (6-mer frequency, TF over GST control)","1.36 fold enrichment (6-mer frequency, TF over GST control)","1.27 fold enrichment (6-mer frequency, TF over GST control)"
